Activity calls are given as the source filed them. Rule for the calls: active = hit-call score of the fitted dose curve at least 0.9, where 1 is the maximum; inactive = score below 0.9.
Experiment: APR_HepG2_P-H2AX_72hr: Apredica 72-hour HepG2 Assay for H2AX Phosphorylation (AID 2282916);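 note: phospho-histone H2A.x immunostain intensity per cell marking DNA damage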
Conditions: imaging, actives raise or lower the signal
Outline: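 Following 72 hr treatment with 0.39–200 uM compound, HepG2 cells were formaldehyde-fixed, permeabilized and stained for phospho-H2A.x; signal was measured by high-content imaging and fitted bidirectionally against DMSO controls.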

Q: Which outcome does the source give for C[C@]12CCC(=O)C=C1CC[C@@H]1[C@@H]2CC[C@]2(C)C(=O)CC[C@@H]12 here?
A: Its outcome is “inactive”.

Q: Which outcome does the source give for O=S(=O)(O)C(F)(F)C(F)(F)C(F)(F)C(F)(F)C(F)(F)C(F)(F)F here?
A: Its outcome is “inactive”.

Q: Which outcome does the source give for CCOP(=S)(OCC)SCSC(C)(C)C here?
A: Its outcome is “inactive”.

Q: Which outcome does the source give for O=C(NC(=O)c1cc(F)c(F)cc1Cl)Nc1cc(F)ccc1N1CCC(C(=O)O)CC1 here?
A: The outcome was “inactive”.

Q: For CC(c1ccc(O)cc1)(c1ccc(O)cc1)c1ccc(O)cc1, which AC50 is on record?
A: The AC50 was 95.4 µM (active).

Q: With ClC1=C(Cl)[C@]2(Cl)[C@@H]3[C@@H](Cl)[C@H]4O[C@H]4[C@@H]3C1(Cl)C2(Cl)Cl as the molecule, how does the AC50 read?
A: The AC50 was 48.2 µM (active).

Q: Which outcome does the source give for Cc1ccccc1[N+](=O)[O-] here?
A: Its outcome is “inactive”.

Q: With ClC1=C(Cl)[C@]2(Cl)[C@@H]3[C@H]4C[C@H]([C@@H]5O[C@H]45)[C@@H]3[C@@]1(Cl)C2(Cl)Cl as the molecule, how does the outcome read?
A: The outcome was “inactive”.

Q: With Oc1c(Cl)c(Cl)c(Cl)c(Cl)c1Cl as the molecule, how does the outcome read?
A: The outcome was “inactive”.

Q: Which outcome does the source give for CCCCCCCCCc1ccc(O)cc1 here?
A: The outcome was “inactive”.

Q: For O=S(=O)(O)C(F)(F)C(F)(F)C(F)(F)C(F)(F)F, which outcome is on record?
A: The outcome was “inactive”.

Q: Which outcome does the source give for Cc1cc(-c2ccc(N)c(C)c2)ccc1N here?
A: The outcome was “inactive”.

Q: Which outcome does the source give for CC#Cc1cc(C)nc(Nc2ccccc2)n1 here?
A: The outcome was “inactive”.

Q: With O=C(O)C(F)(F)C(F)(F)C(F)(F)C(F)(F)C(F)(F)C(F)(F)C(F)(F)C(F)(F)F as the molecule, how does the outcome read?
A: Its outcome is “inactive”.

Q: With O=C(O)C(F)(F)C(F)(F)C(F)(F)C(F)(F)C(F)(F)C(F)(F)C(F)(F)C(F)(F)C(F)(F)F as the molecule, how does the AC50 read?
A: The AC50 was 108 µM (active).

Q: For CCCCCCCCCC[N+](C)(C)CCCCCCCCCC, which AC50 is on record?
A: Its AC50 is 5.55 µM (active).

Q: With CCC(=O)O[C@H]1CC[C@H]2[C@@H]3CCC4=CC(=O)CC[C@]4(C)[C@H]3CC[C@]12C as the molecule, how does the AC50 read?
A: The AC50 was 86.5 µM (active).

Q: With COc1ccc(O)c(C(C)(C)C)c1 as the molecule, how does the outcome read?
A: The outcome was “inactive”.

Q: Which AC50 does the source give for CC1=C2C[C@H]3[C@@H](CC=C4C[C@@H](O)CC[C@@]43C)[C@@H]2CC[C@]12O[C@@H]1C[C@H](C)CN[C@H]1[C@H]2C here?
A: Its AC50 is 50 µM (active).

Q: For O=C(N[C@H]1CN2CCC1CC2)c1cc2ccoc2cn1, which outcome is on record?
A: The outcome was “inactive”.

Q: Which AC50 does the source give for NS(=O)(=O)C(F)(F)C(F)(F)C(F)(F)C(F)(F)C(F)(F)C(F)(F)C(F)(F)C(F)(F)F here?
A: Its AC50 is 99.3 µM (active).

Q: With Oc1ccc(C(c2ccc(O)cc2)(C(F)(F)F)C(F)(F)F)cc1 as the molecule, how does the outcome read?
A: Its outcome is “inactive”.

Q: Which outcome does the source give for ClC(Cl)=C(c1ccc(Cl)cc1)c1ccc(Cl)cc1 here?
A: Its outcome is “inactive”.

Q: For C[C@]12CCC(=O)C=C1CC[C@@H]1[C@@H]2CC[C@@]2(C)[C@H]1CC[C@]2(C)O, which outcome is on record?
A: Its outcome is “inactive”.

Q: Which outcome does the source give for CCCN(CCC)N=O here?
A: Its outcome is “inactive”.

Q: Which AC50 does the source give for CC(C)(c1ccccc1)c1ccc(O)cc1 here?
A: Its AC50 is 97 µM (active).

Q: With Cc1cc2c3c(c1)C(c1ccccc1)=N[C@@H](NC(=O)c1ccncc1)C(=O)N3CC2 as the molecule, how does the outcome read?
A: Its outcome is “inactive”.

Q: For CC(C)(O)C(=O)Nc1ccc([N+](=O)[O-])c(C(F)(F)F)c1, which outcome is on record?
A: Its outcome is “inactive”.

Q: For CCCCCCOC(=O)c1ccccc1C(=O)OCCCCCC, which outcome is on record?
A: Its outcome is “inactive”.

Q: Which outcome does the source give for N#Cc1ccc(N(CC(N)=O)CC(F)(F)F)cc1C(F)(F)F here?
A: Its outcome is “inactive”.

Q: Which outcome does the source give for Clc1ccc(Cl)cc1 here?
A: The outcome was “inactive”.

Q: Which outcome does the source give for Clc1ccc(C(c2ccccc2Cl)C(Cl)(Cl)Cl)cc1 (stereo unspecified) here?
A: The outcome was “inactive”.

Q: For c1cc2ccc3cccc4ccc(c1)c2c34, which AC50 is on record?
A: Its AC50 is 104 µM (active).

Experiment: APR_HepG2_MitoMembPot_72hr: Apredica 72-hour HepG2 Assay for Mitochondrial Membrane Potential (AID 2282917)
Conditions: imaging, actives raise or lower the signal
Outline: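 HepG2 cells exposed 72 h to compounds at 0.39–200 uM (0.5% v/v DMSO, duplicates); MitoTracker Red CMXRos 250 nM loaded 30 min before 3.7% formaldehyde fixation, imaged by HCS fluorescence. Bidirectional fit versus DMSO.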

Q: For C[C@]12CCC(=O)C=C1CC[C@@H]1[C@@H]2CC[C@]2(C)C(=O)CC[C@@H]12, which outcome is on record?
A: The outcome was “inactive”.

Q: With O=S(=O)(O)C(F)(F)C(F)(F)C(F)(F)C(F)(F)C(F)(F)C(F)(F)F as the molecule, how does the outcome read?
A: The outcome was “inactive”.

Q: For CCOP(=S)(OCC)SCSC(C)(C)C, which outcome is on record?
A: The outcome was “inactive”.

Q: Which outcome does the source give for O=C(NC(=O)c1cc(F)c(F)cc1Cl)Nc1cc(F)ccc1N1CCC(C(=O)O)CC1 here?
A: The outcome was “inactive”.

Q: Which outcome does the source give for CC(c1ccc(O)cc1)(c1ccc(O)cc1)c1ccc(O)cc1 here?
A: Its outcome is “inactive”.

Q: For ClC1=C(Cl)[C@]2(Cl)[C@@H]3[C@@H](Cl)[C@H]4O[C@H]4[C@@H]3C1(Cl)C2(Cl)Cl, which outcome is on record?
A: Its outcome is “inactive”.

Q: Which outcome does the source give for Cc1ccccc1[N+](=O)[O-] here?
A: Its outcome is “inactive”.

Q: With ClC1=C(Cl)[C@]2(Cl)[C@@H]3[C@H]4C[C@H]([C@@H]5O[C@H]45)[C@@H]3[C@@]1(Cl)C2(Cl)Cl as the molecule, how does the outcome read?
A: Its outcome is “inactive”.

Q: For Oc1c(Cl)c(Cl)c(Cl)c(Cl)c1Cl, which outcome is on record?
A: The outcome was “inactive”.

Q: For CCCCCCCCCc1ccc(O)cc1, which outcome is on record?
A: Its outcome is “inactive”.

Q: With O=S(=O)(O)C(F)(F)C(F)(F)C(F)(F)C(F)(F)F as the molecule, how does the outcome read?
A: Its outcome is “inactive”.

Q: Which outcome does the source give for Cc1cc(-c2ccc(N)c(C)c2)ccc1N here?
A: The outcome was “inactive”.

Q: For CC#Cc1cc(C)nc(Nc2ccccc2)n1, which outcome is on record?
A: Its outcome is “inactive”.

Q: With O=C(O)C(F)(F)C(F)(F)C(F)(F)C(F)(F)C(F)(F)C(F)(F)C(F)(F)C(F)(F)F as the molecule, how does the outcome read?
A: Its outcome is “inactive”.

Q: For O=C(O)C(F)(F)C(F)(F)C(F)(F)C(F)(F)C(F)(F)C(F)(F)C(F)(F)C(F)(F)C(F)(F)F, which outcome is on record?
A: Its outcome is “inactive”.

Q: Which AC50 does the source give for CCCCCCCCCC[N+](C)(C)CCCCCCCCCC here?
A: The AC50 was 41.2 µM (active).

Q: With CCC(=O)O[C@H]1CC[C@H]2[C@@H]3CCC4=CC(=O)CC[C@]4(C)[C@H]3CC[C@]12C as the molecule, how does the AC50 read?
A: Its AC50 is 114 µM (active).

Q: With COc1ccc(O)c(C(C)(C)C)c1 as the molecule, how does the outcome read?
A: Its outcome is “inactive”.

Q: With CC1=C2C[C@H]3[C@@H](CC=C4C[C@@H](O)CC[C@@]43C)[C@@H]2CC[C@]12O[C@@H]1C[C@H](C)CN[C@H]1[C@H]2C as the molecule, how does the outcome read?
A: The outcome was “inactive”.

Q: For O=C(N[C@H]1CN2CCC1CC2)c1cc2ccoc2cn1, which outcome is on record?
A: Its outcome is “inactive”.

Q: Which AC50 does the source give for NS(=O)(=O)C(F)(F)C(F)(F)C(F)(F)C(F)(F)C(F)(F)C(F)(F)C(F)(F)C(F)(F)F here?
A: Its AC50 is 102 µM (active).

Q: For Oc1ccc(C(c2ccc(O)cc2)(C(F)(F)F)C(F)(F)F)cc1, which outcome is on record?
A: Its outcome is “inactive”.

Q: Which outcome does the source give for ClC(Cl)=C(c1ccc(Cl)cc1)c1ccc(Cl)cc1 here?
A: Its outcome is “inactive”.

Q: With C[C@]12CCC(=O)C=C1CC[C@@H]1[C@@H]2CC[C@@]2(C)[C@H]1CC[C@]2(C)O as the molecule, how does the outcome read?
A: The outcome was “inactive”.

Q: With CCCN(CCC)N=O as the molecule, how does the outcome read?
A: The outcome was “inactive”.

Q: With CC(C)(c1ccccc1)c1ccc(O)cc1 as the molecule, how does the outcome read?
A: The outcome was “inactive”.

Q: With Cc1cc2c3c(c1)C(c1ccccc1)=N[C@@H](NC(=O)c1ccncc1)C(=O)N3CC2 as the molecule, how does the outcome read?
A: Its outcome is “inactive”.

Q: Which AC50 does the source give for CC(C)(O)C(=O)Nc1ccc([N+](=O)[O-])c(C(F)(F)F)c1 here?
A: Its AC50 is 0.889 µM (active).

Q: With CCCCCCOC(=O)c1ccccc1C(=O)OCCCCCC as the molecule, how does the outcome read?
A: The outcome was “inactive”.

Q: With N#Cc1ccc(N(CC(N)=O)CC(F)(F)F)cc1C(F)(F)F as the molecule, how does the outcome read?
A: Its outcome is “inactive”.

Q: Which outcome does the source give for Clc1ccc(Cl)cc1 here?
A: Its outcome is “inactive”.

Q: For Clc1ccc(C(c2ccccc2Cl)C(Cl)(Cl)Cl)cc1 (stereo unspecified), which AC50 is on record?
A: The AC50 was 56.3 µM (active).

Q: For c1cc2ccc3cccc4ccc(c1)c2c34, which outcome is on record?
A: Its outcome is “inactive”.

Reference: PubChem BioAssay (EPA / NIEHS)
